The values that follow come from PubChem BioAssay AID1456 (Vanderbilt High Throughput Screening Facility, 2008).

In all, about 190,000 compounds went through this assay and about 4,100 (2.2%) were called active. This excerpt belongs to a sample that is enriched for actives. Values without a mark were called inactive.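 How the source made its calls: active means thallium flux slope and its plate-corrected score both differing from the plate sample mean at a set confidence after two filtering rounds, in either direction; inactive means the rest.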

In this test the target is Solute carrier family 12 member 5 (Homo sapiens) (UniProt Q9H2X9). Put plainly: KCC2 cotransporter modulators, thallium flux, primary screen, cell-based, HEK293 KCC2, FluoZin-2 fluorescence, MLSMR (AID 1456).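 Further: slope of fluorescence scaled to starting intensity during 10 to 20 s after thallium.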 Particulars: KCC2 cells, thallium flux FluoZin-2 fluorescence; at 10 µM.
Sequence of Solute carrier family 12 member 5 (Homo sapiens) (Q9H2X9 whole entry, looked up): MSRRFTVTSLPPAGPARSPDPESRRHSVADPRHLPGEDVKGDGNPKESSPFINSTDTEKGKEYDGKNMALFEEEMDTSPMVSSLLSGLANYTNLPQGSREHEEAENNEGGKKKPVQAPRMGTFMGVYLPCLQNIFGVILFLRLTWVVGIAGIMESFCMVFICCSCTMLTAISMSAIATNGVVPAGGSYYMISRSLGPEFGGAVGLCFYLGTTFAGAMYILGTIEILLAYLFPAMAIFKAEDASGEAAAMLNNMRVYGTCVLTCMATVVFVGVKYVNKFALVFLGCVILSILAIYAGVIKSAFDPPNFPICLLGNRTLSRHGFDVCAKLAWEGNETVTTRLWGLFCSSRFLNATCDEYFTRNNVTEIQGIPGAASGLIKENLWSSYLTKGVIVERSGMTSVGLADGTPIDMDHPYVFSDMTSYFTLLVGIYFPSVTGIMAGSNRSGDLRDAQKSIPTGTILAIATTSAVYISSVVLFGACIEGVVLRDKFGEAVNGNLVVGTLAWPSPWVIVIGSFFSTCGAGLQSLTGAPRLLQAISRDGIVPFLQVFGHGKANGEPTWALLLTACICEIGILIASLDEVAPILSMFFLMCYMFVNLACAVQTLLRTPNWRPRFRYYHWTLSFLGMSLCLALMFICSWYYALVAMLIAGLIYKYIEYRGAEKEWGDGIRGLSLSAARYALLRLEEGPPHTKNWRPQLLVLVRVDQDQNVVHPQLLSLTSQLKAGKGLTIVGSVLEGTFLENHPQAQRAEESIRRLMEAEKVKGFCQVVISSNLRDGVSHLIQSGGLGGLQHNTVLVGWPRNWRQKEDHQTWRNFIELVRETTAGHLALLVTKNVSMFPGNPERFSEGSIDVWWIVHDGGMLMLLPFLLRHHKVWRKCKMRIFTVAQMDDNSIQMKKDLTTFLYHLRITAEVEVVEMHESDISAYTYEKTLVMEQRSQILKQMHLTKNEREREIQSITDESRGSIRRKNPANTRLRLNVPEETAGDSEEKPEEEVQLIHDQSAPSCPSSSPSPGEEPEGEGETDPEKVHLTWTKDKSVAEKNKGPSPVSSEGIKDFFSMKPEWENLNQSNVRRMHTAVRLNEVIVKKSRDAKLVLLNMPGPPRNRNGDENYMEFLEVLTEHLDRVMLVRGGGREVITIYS
As for `CSCCC(Nc1nc2ccccc2s1)C(=O)O` (stereo not given), the B-score of Tl+ flux slope (higher = more flux/activation; lower = inhibition) is 0.0417.

As to `O=C1c2ccccc2NC(c2ccc(-c3cccc(Cl)c3)o2)N1O` (stereo not given), the B-score of Tl+ flux slope (higher = more flux/activation; lower = inhibition) is 35 (active).

`CCOC(=O)c1ccc(N=C2SC(C(=O)NC)CC(=O)N2CCc2ccccc2)cc1` (stereo not given): the B-score of Tl+ flux slope (higher = more flux/activation; lower = inhibition) was 0.234.

On to `CNC(=O)c1cc2c(ccc3ccccc32)oc1=N`, for which the B-score of Tl+ flux slope (higher = more flux/activation; lower = inhibition) was -0.785.

As for `O=C(Nc1ccc2oc(-c3ccc4ccccc4c3)nc2c1)c1cccs1`, the B-score of Tl+ flux slope (higher = more flux/activation; lower = inhibition) was 0.746.

Regarding `O=C(NCc1cccnc1)c1nc(-c2cccs2)no1`, the B-score of Tl+ flux slope (higher = more flux/activation; lower = inhibition) was 0.407.

On to `Cc1cccc(OCC(=O)NC(=S)Nc2ccccc2N2CCOCC2)c1`, for which the B-score of Tl+ flux slope (higher = more flux/activation; lower = inhibition) is 8.7 (active).

Regarding `CCOC(=O)C1CCN(c2c(Nc3cc(C)cc(C)c3)c(=O)c2=O)CC1`, the B-score of Tl+ flux slope (higher = more flux/activation; lower = inhibition) is 0.776.

Regarding `O=C(CCl)N(Cc1cccc([N+](=O)[O-])c1)c1cccc(Cl)c1`, the B-score of Tl+ flux slope (higher = more flux/activation; lower = inhibition) was -0.452.

Consider `Cn1c(CCC(=O)Nc2ccccc2F)nnc1SCC(=O)Nc1ccccc1Cl`, for which the B-score of Tl+ flux slope (higher = more flux/activation; lower = inhibition) was -0.846.

As to `CS(=O)(=O)N(CC(=O)Nc1ccc(Cl)c(Cl)c1)C1CCCCC1`, the B-score of Tl+ flux slope (higher = more flux/activation; lower = inhibition) was -0.64.

As to `Nc1nc(Sc2ncccc2[N+](=O)[O-])n[nH]1`, the B-score of Tl+ flux slope (higher = more flux/activation; lower = inhibition) is -0.977.

`N#Cc1ccc(C(=O)Nc2nc(-c3cccs3)c(C(=O)C(F)(F)F)s2)cc1`: the B-score of Tl+ flux slope (higher = more flux/activation; lower = inhibition) was -2.57 (active).

`Cc1nnc(C)c2c(C)n(N)c(C)c12`: the B-score of Tl+ flux slope (higher = more flux/activation; lower = inhibition) was 0.198.

As to `O=C1COc2ccc(C(=O)COC(=O)c3cccnc3Cl)cc2N1`, the B-score of Tl+ flux slope (higher = more flux/activation; lower = inhibition) was -0.384.

As for `CCOC(=O)CSc1nc(C)c(Oc2ccc(Cl)cc2Cl)c(=O)[nH]1`, the B-score of Tl+ flux slope (higher = more flux/activation; lower = inhibition) was -0.98.

For the compound `O=[N+]([O-])C(=c1ccc2c(c1)N1C3=C(CCCC3)CC3CCCCC31N=2)[N+](=O)[O-]` (stereo not given), the B-score of Tl+ flux slope (higher = more flux/activation; lower = inhibition) was -0.0507.

On to `CCOc1c(Nc2cccc(Cl)c2)c(=O)c1=O`, for which the B-score of Tl+ flux slope (higher = more flux/activation; lower = inhibition) is -0.192.

Regarding `Cc1cc(C(=O)OCC(=O)Nc2nccs2)c2ccccc2n1`, the B-score of Tl+ flux slope (higher = more flux/activation; lower = inhibition) is -0.12.

Consider `COC(=O)c1cc2c(N)c(C(=O)c3ccc(Cl)cc3)sc2nc1C(OC)OC`, for which the B-score of Tl+ flux slope (higher = more flux/activation; lower = inhibition) is 0.11.

In the case of `Cc1cccc(NC(=S)Nc2ccc(Br)cc2)c1`, the B-score of Tl+ flux slope (higher = more flux/activation; lower = inhibition) is 0.311.

As for `CCOC(=O)C1=C(C)NC(=O)N(C(C)=O)C1c1ccc(Cl)cc1` (stereo not given), the B-score of Tl+ flux slope (higher = more flux/activation; lower = inhibition) was -1.98.

Take `Cc1ccc(-n2[nH]c(C)c(/C=N/N3C(=O)c4cccc5cccc(c45)C3=O)c2=O)cc1`: the B-score of Tl+ flux slope (higher = more flux/activation; lower = inhibition) is 41.4 (active).

On to `O=C(NN1C(=O)C2C(C1=O)C1C=CC2C12CC2)c1ccccc1Cl` (stereo not given), for which the B-score of Tl+ flux slope (higher = more flux/activation; lower = inhibition) was 0.716.

On to `O=C(CN1CCN(Cc2ccccc2)CC1)NC(c1ccccc1)c1ccccc1`, for which the B-score of Tl+ flux slope (higher = more flux/activation; lower = inhibition) was -2.1.

Turning to `O=C(CSc1nc2ccccc2s1)Nc1ccc(C(=O)O)cc1`, the B-score of Tl+ flux slope (higher = more flux/activation; lower = inhibition) was 0.381.

As to `O=C(CSc1nnnn1-c1ccc(O)cc1)N1N=C(c2ccc3ccccc3c2)CC1c1ccccc1` (stereo not given), the B-score of Tl+ flux slope (higher = more flux/activation; lower = inhibition) is 0.186.

As for `Cc1ccc(Cn2c(SCC(=O)N/N=C/c3ccccc3OCC(=O)O)nc3ccccc32)cc1`, the B-score of Tl+ flux slope (higher = more flux/activation; lower = inhibition) is 1.95.

Turning to `Cc1nnc(SC(C(=O)Nc2cc(Cl)cc(Cl)c2)c2ccccc2)[nH]c1=O` (stereo not given), the B-score of Tl+ flux slope (higher = more flux/activation; lower = inhibition) is -4.12 (active).

On to `Nc1scc[n+]1Cc1cccc2cccnc12`, for which the B-score of Tl+ flux slope (higher = more flux/activation; lower = inhibition) is -0.326.

For `C/C(=N\Nc1cccc(C(=O)O)c1)c1ccc2c(c1)Nc1ccccc1S2`, the B-score of Tl+ flux slope (higher = more flux/activation; lower = inhibition) was -3.29.

As to `CCC1(C)Cc2c(sc3nc(SC)[nH]c(=O)c23)CO1` (stereo not given), the B-score of Tl+ flux slope (higher = more flux/activation; lower = inhibition) is 0.823.

As for `Cc1ccc(NC(=S)N/N=C2/CCCc3c(C)cc(C)cc32)cc1`, the B-score of Tl+ flux slope (higher = more flux/activation; lower = inhibition) is 0.076.

Regarding `Cc1ccc2nc(SCc3nnc(-c4ccccc4[N+](=O)[O-])o3)c(C#N)cc2c1`, the B-score of Tl+ flux slope (higher = more flux/activation; lower = inhibition) is 0.799.

Regarding `COc1ccc(OCC(O)CNCCNc2nccc(C(F)(F)F)n2)cc1` (stereo not given), the B-score of Tl+ flux slope (higher = more flux/activation; lower = inhibition) is 0.542.

As for `COc1cc([N+](=O)[O-])ccc1NC(=S)N1CCN(c2ccccn2)CC1`, the B-score of Tl+ flux slope (higher = more flux/activation; lower = inhibition) was -1.11.

Regarding `O=S(=O)(c1ccc(F)cc1)N1CCN(C(=S)NC2CCCC2)CC1`, the B-score of Tl+ flux slope (higher = more flux/activation; lower = inhibition) is -0.0466.

In the case of `O=C(CSCc1ccccc1)N1CCc2ccccc21`, the B-score of Tl+ flux slope (higher = more flux/activation; lower = inhibition) was -2.43 (active).

On to `O=C(Cn1nnc(-c2ccccc2)n1)NCc1ccc2c(c1)OCO2`, for which the B-score of Tl+ flux slope (higher = more flux/activation; lower = inhibition) was -1.86.

Consider `CCOC(=O)Cc1cc(=O)[nH]c(/N=C(\N)Nc2ccc(OC)cc2)n1`, for which the B-score of Tl+ flux slope (higher = more flux/activation; lower = inhibition) was -0.288.

With `S=C1Nc2cc(Cl)ccc2Sc2ccccc21`, the B-score of Tl+ flux slope (higher = more flux/activation; lower = inhibition) was 8.4 (active).

In the case of `CCOC(=O)N1CCN(CC(=O)Nc2cc(C)nn2-c2nc3ccccc3s2)CC1`, the B-score of Tl+ flux slope (higher = more flux/activation; lower = inhibition) was -0.634.

Take `Cc1ccccc1-c1nc(CS(=O)(=O)CC(=O)N2CCc3ccccc3C2)c(C)o1`: the B-score of Tl+ flux slope (higher = more flux/activation; lower = inhibition) is -3.98 (active).

As to `C#CCNc1ccc(C(=O)OCC)cc1`, the B-score of Tl+ flux slope (higher = more flux/activation; lower = inhibition) was 0.0911.

Take `c1ccc2c(CSCc3nc4ccccc4[nH]3)cccc2c1`: the B-score of Tl+ flux slope (higher = more flux/activation; lower = inhibition) was -2.07.

Turning to `COc1cccc(CNC(=O)Cc2csc(Nc3nc(=S)[nH]c4ccccc34)n2)c1`, the B-score of Tl+ flux slope (higher = more flux/activation; lower = inhibition) is 16.7 (active).

With `N=c1oc2ccccc2cc1C(=O)N/N=C/c1ccccc1`, the B-score of Tl+ flux slope (higher = more flux/activation; lower = inhibition) is -3.75 (active).

Take `Cc1ccc(C(=O)N/N=C\c2cc(Br)c(Br)o2)cn1`: the B-score of Tl+ flux slope (higher = more flux/activation; lower = inhibition) was 1.86.

As to `O=C(Cc1c(F)cccc1Cl)Nc1ncc([N+](=O)[O-])s1`, the B-score of Tl+ flux slope (higher = more flux/activation; lower = inhibition) is -1.12.

Take `CN(C)S(=O)(=O)c1ccc(C(=O)NCC(C)(C)N2CCOCC2)cc1`: the B-score of Tl+ flux slope (higher = more flux/activation; lower = inhibition) was -0.162.
